Tests used:
Experiment in all cases: log2 ratio of Biotin-Ahx-Ub-VS probe labelling (fragment/DMSO); higher = less target engagement (more negative = stronger competition), active = hit call of the paper (q ≤ 0.05, log2 ratio ≤ -1)
Details in all cases: compound concentration: 200 uM; treatment time: 3 h
USP34 = USP34 (UniProt Q70CQ2)
In short: (§1)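 HEK293T lysate (495 µg per sample, in Tris/CHAPS/IGEPAL buffer with protease inhibitors) was exposed in triplicate for 3 h to fragment at 200 µM or to vehicle, then to Biotin-Ahx-Ub-VS at 0.5 µM final for 1 h. Labelled DUBs were enriched on NeutrAvidin, digested with LysC and trypsin, and analysed by diaPASEF LC-MS/MS. Spectronaut label-free quantities were normalised to the global median, and values are average log2 ratios of fragment over vehicle from an unpaired t-test. Only proteins with ≥2 unique peptides were used.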

USP36 = target: T1, USP36 (UniProt Q9P275)
T1 sequence (whole entry): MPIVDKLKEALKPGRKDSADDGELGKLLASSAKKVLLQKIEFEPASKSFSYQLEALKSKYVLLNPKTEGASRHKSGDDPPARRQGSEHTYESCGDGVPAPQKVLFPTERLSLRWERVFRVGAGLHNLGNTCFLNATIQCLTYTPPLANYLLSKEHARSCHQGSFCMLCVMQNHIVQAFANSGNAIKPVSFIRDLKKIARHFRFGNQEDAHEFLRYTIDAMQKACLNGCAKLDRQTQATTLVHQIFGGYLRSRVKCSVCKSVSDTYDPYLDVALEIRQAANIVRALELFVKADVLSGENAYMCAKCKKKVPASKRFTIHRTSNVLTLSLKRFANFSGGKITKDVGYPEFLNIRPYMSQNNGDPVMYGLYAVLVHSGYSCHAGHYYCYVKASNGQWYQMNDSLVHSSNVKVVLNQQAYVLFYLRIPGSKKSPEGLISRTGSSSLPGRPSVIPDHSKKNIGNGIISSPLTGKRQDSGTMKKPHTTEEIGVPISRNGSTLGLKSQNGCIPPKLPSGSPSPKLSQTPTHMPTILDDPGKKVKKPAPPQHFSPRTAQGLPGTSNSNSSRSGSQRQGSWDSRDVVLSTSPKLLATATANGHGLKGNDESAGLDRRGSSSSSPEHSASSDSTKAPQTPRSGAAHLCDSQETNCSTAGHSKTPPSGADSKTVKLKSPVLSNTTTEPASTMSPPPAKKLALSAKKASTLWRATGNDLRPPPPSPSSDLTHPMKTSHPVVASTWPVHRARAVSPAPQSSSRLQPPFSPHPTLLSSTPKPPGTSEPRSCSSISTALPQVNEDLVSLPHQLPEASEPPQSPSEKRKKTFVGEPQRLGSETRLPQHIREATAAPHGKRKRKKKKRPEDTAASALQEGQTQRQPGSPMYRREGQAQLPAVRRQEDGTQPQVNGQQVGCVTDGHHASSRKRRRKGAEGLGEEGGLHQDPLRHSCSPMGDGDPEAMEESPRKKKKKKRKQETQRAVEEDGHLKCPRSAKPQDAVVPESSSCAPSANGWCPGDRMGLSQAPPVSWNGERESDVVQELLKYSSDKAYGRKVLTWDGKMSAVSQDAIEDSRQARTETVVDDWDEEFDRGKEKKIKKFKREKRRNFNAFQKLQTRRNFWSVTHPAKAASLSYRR
In short: as §1

USP38 = target: T2, USP38 (UniProt Q8NB14)
T2 sequence (whole entry): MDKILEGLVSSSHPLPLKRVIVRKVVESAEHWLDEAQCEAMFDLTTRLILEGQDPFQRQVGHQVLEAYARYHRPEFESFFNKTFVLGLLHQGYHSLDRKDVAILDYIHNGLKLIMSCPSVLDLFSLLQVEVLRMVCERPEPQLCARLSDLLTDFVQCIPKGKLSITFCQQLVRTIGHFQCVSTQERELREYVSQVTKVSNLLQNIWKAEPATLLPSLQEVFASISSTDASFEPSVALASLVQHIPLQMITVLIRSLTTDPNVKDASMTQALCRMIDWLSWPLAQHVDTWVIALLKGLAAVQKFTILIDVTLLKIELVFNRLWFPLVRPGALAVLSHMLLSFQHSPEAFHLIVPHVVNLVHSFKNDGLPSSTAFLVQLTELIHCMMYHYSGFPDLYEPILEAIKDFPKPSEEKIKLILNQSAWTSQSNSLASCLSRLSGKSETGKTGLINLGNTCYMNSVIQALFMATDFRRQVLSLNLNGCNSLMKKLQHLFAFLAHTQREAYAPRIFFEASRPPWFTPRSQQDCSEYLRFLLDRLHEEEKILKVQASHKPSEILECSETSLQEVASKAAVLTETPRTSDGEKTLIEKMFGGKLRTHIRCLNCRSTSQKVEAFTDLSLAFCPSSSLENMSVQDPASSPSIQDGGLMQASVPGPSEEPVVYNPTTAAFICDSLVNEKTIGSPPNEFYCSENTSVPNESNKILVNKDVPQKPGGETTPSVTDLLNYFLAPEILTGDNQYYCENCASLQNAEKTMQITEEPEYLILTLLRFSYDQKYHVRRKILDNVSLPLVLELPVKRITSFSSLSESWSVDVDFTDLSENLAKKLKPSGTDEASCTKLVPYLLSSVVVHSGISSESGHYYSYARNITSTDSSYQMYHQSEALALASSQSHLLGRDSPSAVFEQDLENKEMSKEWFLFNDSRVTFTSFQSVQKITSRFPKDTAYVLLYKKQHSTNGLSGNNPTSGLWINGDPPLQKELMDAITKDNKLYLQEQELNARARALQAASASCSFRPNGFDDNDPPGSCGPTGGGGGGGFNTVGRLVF
In short: as §1

USP39 = target: T3, USP39 (UniProt Q53GS9)
T3 sequence (whole entry): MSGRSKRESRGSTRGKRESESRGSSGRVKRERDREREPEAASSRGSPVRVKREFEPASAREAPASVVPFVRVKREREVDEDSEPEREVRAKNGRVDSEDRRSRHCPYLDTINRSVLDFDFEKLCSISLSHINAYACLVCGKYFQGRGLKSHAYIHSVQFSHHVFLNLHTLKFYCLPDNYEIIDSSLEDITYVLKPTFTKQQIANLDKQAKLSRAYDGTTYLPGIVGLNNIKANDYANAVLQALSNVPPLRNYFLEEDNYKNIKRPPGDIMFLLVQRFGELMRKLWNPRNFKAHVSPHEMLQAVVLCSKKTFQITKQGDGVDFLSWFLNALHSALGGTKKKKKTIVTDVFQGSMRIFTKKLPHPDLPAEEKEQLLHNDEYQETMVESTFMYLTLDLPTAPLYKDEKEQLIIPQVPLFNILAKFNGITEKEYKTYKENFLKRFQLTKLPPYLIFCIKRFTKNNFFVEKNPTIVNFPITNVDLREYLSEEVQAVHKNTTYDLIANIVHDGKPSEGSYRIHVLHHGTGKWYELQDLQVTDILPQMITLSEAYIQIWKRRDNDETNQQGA
In short: as §1

USP4 = target: T4, USP4 (UniProt Q13107)
T4 sequence (whole entry): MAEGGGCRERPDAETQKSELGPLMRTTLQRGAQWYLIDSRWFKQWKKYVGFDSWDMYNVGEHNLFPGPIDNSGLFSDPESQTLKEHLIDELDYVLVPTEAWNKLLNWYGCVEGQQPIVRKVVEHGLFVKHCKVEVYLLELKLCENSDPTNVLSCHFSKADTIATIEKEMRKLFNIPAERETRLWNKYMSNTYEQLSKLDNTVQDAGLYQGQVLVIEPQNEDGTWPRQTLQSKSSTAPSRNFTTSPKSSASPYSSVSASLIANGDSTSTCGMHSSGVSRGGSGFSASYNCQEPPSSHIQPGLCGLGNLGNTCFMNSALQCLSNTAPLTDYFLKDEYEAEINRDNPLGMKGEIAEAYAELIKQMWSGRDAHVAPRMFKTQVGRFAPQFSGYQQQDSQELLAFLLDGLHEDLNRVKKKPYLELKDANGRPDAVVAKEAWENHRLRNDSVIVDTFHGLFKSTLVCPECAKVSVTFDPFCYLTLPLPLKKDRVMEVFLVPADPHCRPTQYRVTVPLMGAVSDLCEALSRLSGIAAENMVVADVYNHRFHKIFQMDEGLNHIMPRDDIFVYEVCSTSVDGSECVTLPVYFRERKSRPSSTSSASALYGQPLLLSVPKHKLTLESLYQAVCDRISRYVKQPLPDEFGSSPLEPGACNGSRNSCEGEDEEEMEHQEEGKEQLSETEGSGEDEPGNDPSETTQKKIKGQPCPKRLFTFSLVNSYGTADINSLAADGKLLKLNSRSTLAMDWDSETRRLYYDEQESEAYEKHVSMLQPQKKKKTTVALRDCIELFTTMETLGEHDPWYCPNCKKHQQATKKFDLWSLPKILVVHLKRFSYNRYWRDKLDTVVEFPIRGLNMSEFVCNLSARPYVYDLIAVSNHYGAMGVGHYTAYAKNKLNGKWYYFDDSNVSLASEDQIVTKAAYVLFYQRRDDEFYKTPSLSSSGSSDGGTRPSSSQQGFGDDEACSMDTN
In short: as §1

Measured: log2 ratio of Biotin-Ahx-Ub-VS probe labelling

USP34, sequence (Q70CQ2 whole entry, the tested form may be a part): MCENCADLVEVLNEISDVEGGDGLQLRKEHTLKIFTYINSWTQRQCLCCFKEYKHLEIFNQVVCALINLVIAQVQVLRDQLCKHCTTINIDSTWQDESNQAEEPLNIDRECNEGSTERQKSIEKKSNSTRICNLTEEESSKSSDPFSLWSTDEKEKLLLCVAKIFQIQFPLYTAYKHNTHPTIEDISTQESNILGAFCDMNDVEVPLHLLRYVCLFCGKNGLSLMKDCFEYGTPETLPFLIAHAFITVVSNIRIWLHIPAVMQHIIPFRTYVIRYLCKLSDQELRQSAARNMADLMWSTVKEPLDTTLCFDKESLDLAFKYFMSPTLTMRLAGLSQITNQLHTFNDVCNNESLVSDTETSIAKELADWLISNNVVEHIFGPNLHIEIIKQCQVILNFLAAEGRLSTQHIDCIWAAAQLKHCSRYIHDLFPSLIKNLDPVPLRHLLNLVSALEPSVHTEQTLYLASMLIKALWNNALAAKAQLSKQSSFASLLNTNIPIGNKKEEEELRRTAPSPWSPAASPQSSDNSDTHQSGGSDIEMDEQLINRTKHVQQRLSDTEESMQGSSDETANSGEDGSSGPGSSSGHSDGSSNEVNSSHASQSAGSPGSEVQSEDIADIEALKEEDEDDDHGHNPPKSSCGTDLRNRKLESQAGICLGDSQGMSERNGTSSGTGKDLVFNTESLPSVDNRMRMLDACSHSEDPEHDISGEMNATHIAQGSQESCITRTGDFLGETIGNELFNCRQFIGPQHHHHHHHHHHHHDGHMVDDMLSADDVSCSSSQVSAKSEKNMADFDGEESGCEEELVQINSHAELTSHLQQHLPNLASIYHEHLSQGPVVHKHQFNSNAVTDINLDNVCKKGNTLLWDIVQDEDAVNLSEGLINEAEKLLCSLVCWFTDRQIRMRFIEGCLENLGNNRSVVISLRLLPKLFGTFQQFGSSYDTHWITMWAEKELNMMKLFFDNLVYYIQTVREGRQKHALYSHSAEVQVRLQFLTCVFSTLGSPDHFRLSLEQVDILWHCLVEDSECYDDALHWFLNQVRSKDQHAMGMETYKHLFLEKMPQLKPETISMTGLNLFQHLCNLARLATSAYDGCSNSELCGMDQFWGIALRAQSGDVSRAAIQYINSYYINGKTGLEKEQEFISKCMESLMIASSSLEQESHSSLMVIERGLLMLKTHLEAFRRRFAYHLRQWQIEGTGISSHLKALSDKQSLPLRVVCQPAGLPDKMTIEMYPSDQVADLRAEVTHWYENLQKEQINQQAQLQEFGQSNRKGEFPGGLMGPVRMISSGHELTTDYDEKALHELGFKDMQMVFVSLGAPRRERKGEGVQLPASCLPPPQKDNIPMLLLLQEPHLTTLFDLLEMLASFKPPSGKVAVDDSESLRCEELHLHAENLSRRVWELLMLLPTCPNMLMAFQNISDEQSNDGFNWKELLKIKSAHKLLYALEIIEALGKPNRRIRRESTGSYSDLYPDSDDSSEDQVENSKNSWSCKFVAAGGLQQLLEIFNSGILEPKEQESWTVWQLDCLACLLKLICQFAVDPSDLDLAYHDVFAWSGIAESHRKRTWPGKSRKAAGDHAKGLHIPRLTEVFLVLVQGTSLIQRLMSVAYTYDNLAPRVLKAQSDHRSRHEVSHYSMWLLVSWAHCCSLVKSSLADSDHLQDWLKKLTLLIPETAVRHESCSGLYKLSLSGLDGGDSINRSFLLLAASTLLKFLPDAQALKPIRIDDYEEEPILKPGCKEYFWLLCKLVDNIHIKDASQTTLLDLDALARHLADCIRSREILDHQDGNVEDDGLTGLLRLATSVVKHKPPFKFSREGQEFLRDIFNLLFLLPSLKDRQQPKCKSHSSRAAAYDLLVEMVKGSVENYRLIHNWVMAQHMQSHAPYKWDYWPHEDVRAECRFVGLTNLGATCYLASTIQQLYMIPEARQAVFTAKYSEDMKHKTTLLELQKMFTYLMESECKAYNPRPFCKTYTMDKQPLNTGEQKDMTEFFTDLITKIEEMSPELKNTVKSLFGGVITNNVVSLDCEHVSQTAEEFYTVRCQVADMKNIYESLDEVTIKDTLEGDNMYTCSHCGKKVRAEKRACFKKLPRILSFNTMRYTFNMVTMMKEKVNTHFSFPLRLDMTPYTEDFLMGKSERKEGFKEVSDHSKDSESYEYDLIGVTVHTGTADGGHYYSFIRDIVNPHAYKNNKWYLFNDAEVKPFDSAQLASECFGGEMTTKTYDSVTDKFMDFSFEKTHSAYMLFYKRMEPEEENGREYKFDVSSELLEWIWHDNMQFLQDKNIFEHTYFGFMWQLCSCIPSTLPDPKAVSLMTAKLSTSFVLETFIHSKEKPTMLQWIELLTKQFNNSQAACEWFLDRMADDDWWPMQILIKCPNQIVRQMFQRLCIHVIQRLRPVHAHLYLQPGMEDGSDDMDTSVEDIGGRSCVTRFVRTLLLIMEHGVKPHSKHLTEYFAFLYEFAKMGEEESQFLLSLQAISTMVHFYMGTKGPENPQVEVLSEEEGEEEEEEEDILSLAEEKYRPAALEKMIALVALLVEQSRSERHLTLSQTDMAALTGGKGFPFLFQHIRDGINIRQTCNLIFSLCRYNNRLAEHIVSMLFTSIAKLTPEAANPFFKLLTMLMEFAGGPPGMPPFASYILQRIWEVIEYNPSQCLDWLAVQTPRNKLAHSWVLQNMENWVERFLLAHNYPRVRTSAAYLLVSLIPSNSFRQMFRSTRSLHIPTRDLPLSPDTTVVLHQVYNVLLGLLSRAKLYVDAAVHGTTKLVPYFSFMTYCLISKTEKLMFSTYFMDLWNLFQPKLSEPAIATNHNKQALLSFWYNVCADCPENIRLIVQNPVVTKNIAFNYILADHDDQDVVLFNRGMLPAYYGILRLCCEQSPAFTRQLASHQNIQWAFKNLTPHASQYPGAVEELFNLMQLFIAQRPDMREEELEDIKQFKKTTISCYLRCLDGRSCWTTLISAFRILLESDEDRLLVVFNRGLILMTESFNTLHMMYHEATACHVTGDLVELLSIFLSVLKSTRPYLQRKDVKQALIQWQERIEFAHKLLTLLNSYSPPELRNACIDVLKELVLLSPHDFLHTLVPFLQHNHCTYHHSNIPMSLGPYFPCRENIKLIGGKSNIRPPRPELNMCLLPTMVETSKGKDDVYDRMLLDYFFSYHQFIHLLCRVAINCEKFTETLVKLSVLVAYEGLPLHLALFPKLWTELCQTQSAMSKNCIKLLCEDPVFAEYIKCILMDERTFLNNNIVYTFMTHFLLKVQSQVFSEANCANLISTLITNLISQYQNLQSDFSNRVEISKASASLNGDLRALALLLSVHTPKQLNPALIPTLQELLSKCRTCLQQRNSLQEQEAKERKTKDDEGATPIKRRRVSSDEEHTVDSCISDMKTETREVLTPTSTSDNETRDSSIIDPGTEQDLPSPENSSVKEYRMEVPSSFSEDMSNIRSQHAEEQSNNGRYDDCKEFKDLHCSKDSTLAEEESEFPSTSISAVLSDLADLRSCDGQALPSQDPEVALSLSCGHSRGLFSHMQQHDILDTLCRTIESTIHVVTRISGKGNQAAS

Cc1cnc2[nH]cc(CCNC(=O)CCl)c2c1
inactive: USP34 -0.162 | USP36 -0.31 | USP38 0.0877 | USP39 0.144 | USP4 -0.338

From the supplement of paper PMC11732987, “Enantioselective OTUD7B fragment discovery through chemoproteomics screening and high-throughput optimisation” (Communications Chemistry, 2025)
